# Reference: PubChem BioAssay AID1903 (Southern Research Specialized Biocontainment Screening …, 2009)
# Hit rate of the full screen: of about 310,000 compounds, about 1,200 (0.39%) were called active. No rule for the calls is given here. A selection follows. Entries with a potency or affinity are not part of this list.
# Biological target: Large T antigen (Simian virus 40) (UniProt P03070)
# Assay: TAg ATPase/helicase activity blockers – biochemical (AID 1903)
# Conditions: SV40 large T antigen ATPase/helicase inhibition assay; at 20 µM; stronger effect = higher value
# Large T antigen (Simian virus 40), sequence (P03070 whole entry, looked up): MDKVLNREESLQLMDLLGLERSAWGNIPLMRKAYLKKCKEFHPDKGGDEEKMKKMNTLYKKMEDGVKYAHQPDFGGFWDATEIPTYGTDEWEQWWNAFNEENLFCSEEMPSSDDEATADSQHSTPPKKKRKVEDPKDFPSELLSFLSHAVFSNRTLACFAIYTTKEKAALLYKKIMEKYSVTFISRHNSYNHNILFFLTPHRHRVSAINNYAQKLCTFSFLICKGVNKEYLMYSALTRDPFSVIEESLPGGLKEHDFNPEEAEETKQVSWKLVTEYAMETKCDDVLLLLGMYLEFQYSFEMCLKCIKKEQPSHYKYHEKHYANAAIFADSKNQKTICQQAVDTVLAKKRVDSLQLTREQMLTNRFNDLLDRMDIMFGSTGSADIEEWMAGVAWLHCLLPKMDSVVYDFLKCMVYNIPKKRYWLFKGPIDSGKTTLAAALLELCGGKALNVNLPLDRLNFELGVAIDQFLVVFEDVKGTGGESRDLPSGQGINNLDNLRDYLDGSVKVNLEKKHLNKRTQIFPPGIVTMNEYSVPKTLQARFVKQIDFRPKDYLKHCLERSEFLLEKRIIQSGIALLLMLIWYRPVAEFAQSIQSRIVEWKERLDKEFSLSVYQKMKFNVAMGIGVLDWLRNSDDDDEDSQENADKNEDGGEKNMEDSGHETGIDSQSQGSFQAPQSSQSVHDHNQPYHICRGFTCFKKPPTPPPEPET
row,SMILES,inhibition
1,O=C(NCCN1CCCCCC1)C1CCC(CNS(=O)(=O)c2cccc3cccnc23)CC1 (centres undefined),10.5% (inactive)
2,CCCN1CCN(CCCNC(=O)CCN2C(=O)COc3ccccc32)CC1,15.1% (inactive)
3,COc1ccc(CCNC(=O)Cn2cnc3scc(-c4ccccc4)c3c2=O)cc1OC,5.46% (inactive)
4,Cn1nc(C(=O)Nc2ccc(S(=O)(=O)N3CCCC3)cc2)ccc1=O,0.66% (inactive)
5,Cc1ccc(C(=O)Nc2ccncc2)cc1[N+](=O)[O-],13% (inactive)
6,Nc1n[nH]c(N)c1N=Nc1ccc(F)cc1,13.8% (inactive)
7,Cc1ccc(N=Nc2c(N)n[nH]c2N)cc1,25% (inactive)
8,COc1cc2[nH]c3c(=O)n4c(nc3c2cc1OC)SCCC4,7.73% (inactive)
9,Cc1cccc(NNC(=O)C2CCC2)c1,10.2% (inactive)
10,N#Cc1c(NC(=O)c2ccco2)sc2c1CCC2,28.5% (inactive)
11,N#Cc1c(NC(=O)/C=C/c2ccco2)sc2c1CCCC2,11.5% (inactive)
12,O=C(CCc1nnc2ccc(NCc3ccco3)nn12)Nc1ccccc1F,14.6% (inactive)
13,CCN(c1ccccc1)S(=O)(=O)c1cccc(C(=O)NCC(c2ccco2)N2CCCC2)c1 (centres undefined),20.1% (inactive)
14,O=S1(=O)N=C(Nc2ccc(N3CCOCC3)cc2)c2ccccc21,7.37% (inactive)
15,CCN(CC)S(=O)(=O)c1ccc(NC2=NS(=O)(=O)c3ccccc32)cc1,5.33% (inactive)
16,CN(C)CCOC(=O)C12CC3(C)CC(C)(CC(C)(C3)C1)C2,20.7% (inactive)
17,COc1ccc(S(=O)(=O)/N=C2/NC(=O)/C(=C\c3cc(OC)c(OC)cc3[N+](=O)[O-])S2)cc1,31.5% (inactive)
18,COc1cc(/C=C2\S/C(=N/S(=O)(=O)c3ccccc3)NC2=O)c([N+](=O)[O-])cc1OC,23% (inactive)
19,Cc1ccnc(NC(c2ccccc2O)c2oc(CO)cc(=O)c2O)c1 (centres undefined),13.4% (inactive)
20,COc1cccc(CN2CCN(Cc3nc4c(s3)CCCC4)CC2CCO)c1 (centres undefined),7.56% (inactive)
21,N#Cc1ccc(Oc2ccc(S(=O)(=O)N3CCOCC3)cn2)cc1,8.88% (inactive)
22,O=C1NC(=O)/C(=C/c2ccccc2Cl)N1,2.2% (inactive)

row,SMILES,inhibition
1,O=C1Nc2ccccc2/C1=C/c1ccccc1Cl,4.98% (inactive)
2,O=C1CCC(C(=O)OCC(=O)c2ccccc2)N1 (centres undefined),-3.04% (inactive)
3,Cc1ccc([C@@H]2[C@@H]3C(=O)N(C)C(=O)[C@@H]3[C@]3(C)C(=O)N(Cc4ccccn4)CC(=O)N23)o1,21.8% (inactive)
4,CC1=Nc2cccc3cccc(c23)N1,14.5% (inactive)
5,CC(C)C1=Nc2cccc3cccc(c23)N1,31.8% (inactive)
6,NS(=O)(=O)c1ccc(CNS(=O)(=O)c2ccc3ccccc3c2)cc1,8.92% (inactive)
7,O=S1(=O)N=C(N(CCO)/N=C/c2ccccc2)c2ccccc21,-0.93% (inactive)
8,O=C(O)CCCc1ccc2c(c1)CCc1ccccc1-2,4.11% (inactive)
9,CC(=O)Nc1ccc2c(c1)CCc1ccccc1-2,2.87% (inactive)
10,CCCCNC(=S)NNC(=O)c1c(Cl)c(C)nn1C,13.2% (inactive)
11,COC(=O)c1ccccc1-c1ccc(/C=C2\C(=O)N(c3ccccc3)N=C2c2ccccc2)o1,-14% (inactive)
12,Cc1ccc(C(=O)/C=C/c2ccc(-c3ccccc3[N+](=O)[O-])o2)cc1,-1.93% (inactive)
13,CC1=NN(c2ccc(Br)cc2)C(=O)/C1=C/c1ccc(-c2ccccc2C(=O)O)o1,33.3% (inactive)
14,CCN1C(=O)/C(=C\c2ccc(-c3ccc([N+](=O)[O-])cc3OC)o2)SC1=Nc1cccc(C(=O)O)c1,13.7% (inactive)
15,CCSC1=N/C(=C\c2ccc(-c3ccccc3[N+](=O)[O-])o2)C(=O)S1,45.4% (inactive)
16,COc1ccc(OC)c(CNc2ccc([N+](=O)[O-])cc2C)c1,-3.94% (inactive)
17,COc1ccc(Br)cc1S(=O)(=O)n1c([N+](=O)[O-])cnc1C,-1.15% (inactive)
18,C=CCn1cccc(C(=O)Nc2ccc(C)c(C)c2)c1=O,10.4% (inactive)
19,Cc1ccc(CNC(=O)COC(=O)Cc2ccc(-c3ccccc3)cc2)cc1,1.94% (inactive)
20,CCc1nnc(NC(=O)CCN2C(=O)C3CCCCC3C2=O)s1 (centres undefined),8.24% (inactive)
21,CCOC(=O)C(C)Sc1nc2c(c(=O)[nH]c(=O)n2C)n1C/C=C(/C)Cl (centres undefined),0.445% (inactive)
22,CC(=O)Oc1ccc2oc(/C=C/N(C)C)c([N+](=O)[O-])c2c1,13% (inactive)

row,SMILES,inhibition
1,CN(C)/C=C/c1oc2ccc(O)cc2c1[N+](=O)[O-],32% (inactive)
2,OC(COc1ccc(CNCCc2ccccc2F)cc1)CN1CCCCC1 (centres undefined),5.86% (inactive)
3,COCCNC(=S)N/N=C(\C)c1ccc(OC(F)F)cc1,21.1% (inactive)
4,COCCNC(=S)N/N=C(\C)c1ccc(OC)cc1,13.8% (inactive)
5,COC(=O)c1ccccc1NC(=O)CSc1n[nH]c(C)n1,0.8% (inactive)
6,Cc1ccc(Cl)cc1NC(=O)C(NS(=O)(=O)c1cccs1)c1ccccc1 (centres undefined),3.94% (inactive)
7,CC(C)C(NS(=O)(=O)c1ccc2c(c1)OCCCO2)C(=O)O (centres undefined),-3.36% (inactive)
8,Nc1ccc2nc(-c3ccc(-c4nc5ccc(N)cc5[nH]4)cc3)[nH]c2c1,12.1% (inactive)
9,Nc1ccc2nc(-c3ccc(Cl)cc3)[nH]c2c1,28% (inactive)
10,Cc1ccc(-n2nc(C(=O)O)nc2-c2ccccc2)cc1,38% (inactive)
11,Cc1cc(=O)nc2c3ccccc3n(CC(=O)NCCC3=CCCCC3)n12,2.66% (inactive)
12,COc1ccc(S(=O)(=O)N2CCOC2CNC(=O)C(=O)NCCc2ccccc2)cc1C (centres undefined),6.95% (inactive)
13,O=C(O)c1ccc(N=Cc2c(O)ccc3ccccc23)cc1,6.09% (inactive)
14,Cc1ccc(O)c(N=Cc2cc(Cc3ccccc3)cc([N+](=O)[O-])c2O)c1,15.2% (inactive)
15,COc1cccc(C=Nc2ccc3c(c2)OCCO3)c1O,21.9% (inactive)
16,CN1CCN(/N=C/c2c3ccccc3c(Cl)c3ccccc23)CC1,1.67% (inactive)
17,C=Cc1ccc(N=Cc2c(O)ccc3ccccc23)cc1,-18.3% (inactive)
18,COc1cccc(/C=N/N2CCOCC2)c1O,3.29% (inactive)
19,CN1CCN(CC(=O)N/N=C\c2c[nH]c3ccccc23)CC1,5.96% (inactive)
20,O=[N+]([O-])c1ccc(N2CCOCC2)cc1NCc1ccccc1,5.38% (inactive)
